This is a sample that favours compounds with a hit; in the whole collection about 11% have one here.
3T3 cytotox = kills NIH 3T3 cells; NIH 3T3 viability, CellTiter-Glo ATP luminescence, 48-72 h; Potency, µM (top dose mostly 96.7 µM), without a hit: at the top dose activity change, negative = cytotoxicity, usual class: inhibitors; 4.3% of 94,000 active; AID 1345082; further: on the % scale 0 is the no-effect control and ±100 the full control effect; nearly all actives have a fitted effect of over 55% in size
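ATP-dependent luminescence (CellTiter-Glo) served as the viability signal for NIH 3T3 cells treated with compound for 48 or 72 hr at 37 °C.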
HEK cytotox = cytotoxic compounds in HEK 293 cells | HEK 293 viability, ATP luminescence (CellTiter-Glo), 48-72 h | Potency, µM (highest dose often 115 µM), inactives show at the highest dose activity change, negative = cytotoxicity, actives largely listed as inhibitors | 6.6% of 94,000 active; further: on the % scale 0 is the no-effect control and ±100 the full control effect; nearly all actives have a fitted effect of over 60% in size
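250 HEK 293 cells/well; compound by pintool; incubated 48 or 72 hr at 37 degree Celsius; CellTiter-Glo added, 10 min RT, luminescence imaged.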
FLuc inh-1 = inhibitors of firefly (Photinus pyralis) luciferase. purified P. pyralis luciferase, luminescence, biochemical. P08659. Potency, µM (top dose mostly 115 µM), most hits filed as inhibitors. 2.5% of 76,000 active; further: on the % scale 0 is the no-effect control and ±100 the full control effect; nearly all actives have a fitted effect of over 65% in size
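Purified P. pyralis luciferase (10nM final) in 50mM Tris acetate pH 7.5, 10mM Mg acetate, 0.01% Tween-20, 0.05% BSA with 10uM D-luciferin and 10uM ATP. Compounds titrated qHTS. Luminescence imaged on CCD.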
hNpr1 antagonist = antagonists of human natriuretic peptide receptor Npr1; HEK293 hNpr1 GloSensor cGMP, ANP-stimulated luminescence; Potency, µM (series often up to 46.3 µM), inactives show at the highest dose activity change, negative = inhibition, actives largely listed as inhibitors; 1.6% of 76,000 active; AID 1347048; calls by dose curve; further: on the % scale 0 is the no-effect control and ±100 the full control effect; nearly all actives have a fitted effect of over 60% in size
Target sequence (P16066 whole entry, looked up): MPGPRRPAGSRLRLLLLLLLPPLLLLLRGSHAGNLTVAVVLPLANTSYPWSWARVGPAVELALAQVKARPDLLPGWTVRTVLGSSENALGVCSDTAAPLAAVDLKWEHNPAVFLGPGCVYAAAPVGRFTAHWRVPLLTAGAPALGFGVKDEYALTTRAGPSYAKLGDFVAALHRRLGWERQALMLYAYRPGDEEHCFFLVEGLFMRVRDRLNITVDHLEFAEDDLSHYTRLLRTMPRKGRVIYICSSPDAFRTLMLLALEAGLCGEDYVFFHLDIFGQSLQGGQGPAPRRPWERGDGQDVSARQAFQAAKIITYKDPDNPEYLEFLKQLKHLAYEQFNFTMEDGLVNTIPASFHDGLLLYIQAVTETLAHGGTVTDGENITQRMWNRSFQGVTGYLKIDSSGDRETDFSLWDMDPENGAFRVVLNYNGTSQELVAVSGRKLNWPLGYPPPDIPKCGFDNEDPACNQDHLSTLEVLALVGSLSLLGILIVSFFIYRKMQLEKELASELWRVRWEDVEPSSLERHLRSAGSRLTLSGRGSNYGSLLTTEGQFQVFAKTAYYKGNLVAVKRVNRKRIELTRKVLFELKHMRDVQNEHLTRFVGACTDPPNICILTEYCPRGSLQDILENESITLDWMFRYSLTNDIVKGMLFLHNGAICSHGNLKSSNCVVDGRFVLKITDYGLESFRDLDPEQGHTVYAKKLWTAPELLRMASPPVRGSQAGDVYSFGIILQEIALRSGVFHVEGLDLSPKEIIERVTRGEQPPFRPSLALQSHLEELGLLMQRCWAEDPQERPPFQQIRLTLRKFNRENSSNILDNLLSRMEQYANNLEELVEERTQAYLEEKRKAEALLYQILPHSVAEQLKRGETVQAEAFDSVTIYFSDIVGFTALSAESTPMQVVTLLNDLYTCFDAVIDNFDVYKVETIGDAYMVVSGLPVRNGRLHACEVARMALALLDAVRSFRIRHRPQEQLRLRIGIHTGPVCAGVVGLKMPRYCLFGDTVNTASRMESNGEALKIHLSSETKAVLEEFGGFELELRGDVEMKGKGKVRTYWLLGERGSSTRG
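Compound pre-incubated 30 min at room temperature on GloSensor-loaded HEK293 cells stably carrying hNpr1 and the pGS-40F cGMP biosensor. Stimulation uses hNppA at 0.1 nM final; luminescence is taken at baseline and 20 min post-agonist.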
FLuc SDR -ATP = firefly luciferase binding stabilization, ATP absent; shares compounds with FLuc inh-1; Purified FLuc-C-HiBiT, Nano-Glo HiBiT luminescence, no ATP; Potency, µM (titrated, usually from 32.7 µM), inactives show at the top dose activation (signal gain), usual class: activators; 7.8% of 1,300 active; AID 1963318; further: nearly all actives have a fitted effect of over 55% in size
FLuc SDR ATP = stabilizes firefly luciferase with ATP present; shares compounds with FLuc inh-1; purified FLuc-C-HiBiT + ATP, HiBiT complementation luminescence; Potency, µM (doses to about 32.7 µM), for the others: at the top dose activation (gain of signal), most hits filed as activators; 8.7% of 1,300 active;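 further: signal reports ligand binding via conformational change of the enzyme rather than luciferase catalysis; % of control where 0% means no effect; nearly all actives have a fitted effect of over 55% in size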
FLuc inh-2 = firefly luciferase enzyme inhibition; shares compounds with FLuc inh-1; purified FLuc-C-HiBiT enzyme, luciferin luminescence; Potency, µM (series often up to 32.7 µM), inactives show at the top dose activity change, negative = inhibition, actives largely listed as inhibitors; 42% of 1,300 active; further: on the % scale 0 is the no-effect control and ±100 the full control effect; nearly all actives have a fitted effect of over 70% in size
Active calls of the source: *; i = inactive; ? = inconclusive; . = no result shown; [ ] = dose if it differs, or a comment. Unless noted, the call rests on the fitted dose curve; in most records, active means well fitted curve in the direction sought with a large enough effect; inconclusive means small, poorly fitted or top-dose-only effect, or another doubt; inactive means no such curve, though single readings can be large; an effect the other way counts as inactive or inconclusive. Potency means the concentration at half of the fitted maximal effect.

SMILES | 3T3 cytotox | HEK cytotox | FLuc inh-1 | hNpr1 antagonist | FLuc SDR -ATP | FLuc SDR ATP | FLuc inh-2
O=C(NC[C@H]1O[C@H](Cc2cc(-c3ccc(F)cc3)on2)CC[C@@H]1O)c1ccncc1 | -20%[138 µM] | -19%[172 µM] | i | ? | . | . | .
Cc1cc(C(=O)N2CCC(N3C(=O)C4(CCCC4)C3c3ccccc3)CC2)nn1C (centres undefined) | i | -3% | i | 13% | . | . | .
Cc1ccc(CN2CC(C(=O)NCCc3ccncc3)C3(CCOCC3)C2)s1 (centres undefined) | -7% | -12% | i | 0% | . | . | .
C[C@@H]1C(=O)O[C@H]2[C@H]1CC[C@@]1(C)Cc3sc(NCCc4ccccn4)nc3[C@@H](C)[C@H]21 | ? | 35µM* | 4.5µM* | ? | ? | 17%[49.3 µM] | 16µM*
COc1ccc(-c2ccc3c(c2)C(=O)N2CC[C@H](NC(=O)c4cccc(F)c4)[C@H]2C(=O)N3)cc1 | ? | ? | 11µM* | -3% | 17% | 11% | ?
Oc1cc(-c2nc3ccccc3s2)cc2c1OCCN(Cc1ncccn1)C2 | -37% | ? | ? | 3% | 13% | 11% | -15%
O=C(NCc1cccs1)C1CCN(C(=O)c2ncn3c2COC(c2ccccc2)C3)CC1 (centres undefined) | -2% | 4% | 6.3µM* | -15% | 13% | 2.2µM* | 2.5µM*
Fc1ccc2nc([C@H]3CCN(Cc4ccccc4F)C3)[nH]c2c1 | 79µM* | ? | 3.2µM* | ? | 27%[49.3 µM] | 18%[49.3 µM] | 14µM*
O=C(NCCc1ccccc1)C1CCN(C(=O)c2ncn3c2COC(c2ccc(Cl)cc2)C3)CC1 (centres undefined) | 4% | -7% | ? | -2% | . | . | .
COc1ccccc1-c1cccc(C(=O)N2CCC[C@H]2C(=O)N2CCCCC2)c1 | -10% | -9% | . | . | . | . | .
CCCC(=O)N1CCN(c2nc3ccc(F)cc3s2)CC1 | . | . | . | . | 25% | ? | 11µM*
COc1cccc(CN2CCNc3cc(Nc4ccccc4)ncc3C2)c1 | 40µM* | 40µM* | 5.6µM* | -18%[70.6 µM] | 21%[49.3 µM] | 15%[49.3 µM] | ?
CCNC(=O)CN1CCN(c2nccc(C3CCCC3)n2)CC1 | -3% | -9% | i | 3% | . | . | .
CC(=O)N1CCN(C(=O)C2CCCN2c2nccc(Nc3ccc(C)cc3)n2)CC1 (centres undefined) | i | -8% | . | . | . | . | .
Cc1ccc(-c2nnc(C3CN(C(=O)c4sc(C)nc4C)CC34CCOCC4)o2)cc1 (centres undefined) | -23% | -20% | i | -8% | 12% | 9% | 0%
O=C([C@@H]1C[C@@H](O)[C@H](O)[C@@H]2NC(=S)N(c3ccc4c(c3)OCO4)[C@@H]21)N1CCOCC1 | i | i | 5µM* | -12%[70.6 µM] | 12%[49.3 µM] | ? | ?
O=C(O)C1(Oc2ccc3ccccc3c2)CCN(c2ncnc3nc[nH]c23)CC1 | -2% | -15% | i | 14% | 11% | 12% | -12%
C[C@@H]1C(=O)O[C@H]2[C@H]1CC[C@@]1(C)Cc3sc(NC(=O)COCC(=O)O)nc3[C@@H](C)[C@H]21 | i | i | 13µM* | 0%[70.6 µM] | 4.5µM* | ? | 5.7µM*
Cc1ccc(-n2ncc3c(NC4CCCCC4)ncnc32)cc1C | . | . | . | . | 27% | ? | 1.8µM*
O=C(NC[C@H]1Cn2cc(-c3ccc4c(c3)OCCCO4)nc2CO1)c1ccc2c(c1)OCO2 | -25% | ? | 10µM* | -17% | ? | ? | ?
COc1ccc(-c2nc(-c3ccc(C(=O)O)cc3)no2)cc1 | . | . | . | . | 12µM* | 0.11µM* | 0.11µM*
Cc1ncccc1C(=O)N1CCC(Oc2ccc(-c3noc(-c4ccccc4)n3)cc2)C1 (centres undefined) | ? | ? | 7.1µM* | 11µM* | 19% | 13% | ?
O=C(Nc1ccc(Cl)nc1)c1ccn2nccc2c1 | -7%[138 µM] | -2%[172 µM] | i | -20%[70.6 µM] | . | . | .

Screening data (PubChem BioAssay)
